Assay results reported in the supplement of paper PMC10849652.
About 7,900 targets were measured; listed, in parts, are those with a hit and a random draw of the rest. About 0.6% of all pairs of compound and target were hits.

Tests used:
Assay in all cases: log2 fold change, soluble protein after heating vs DMSO (PISA); higher = thermal stabilisation; K562 cells, 10 uM, 30 min; active = over 0.2 and 3.5 SD of the protein, either way, in both replicates (recomputed)
[1] = biological target: YAE1 (UniProt Q9NRH1)
Outline: (§1)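 K562 cells at 2×10^6 cells/mL were given 10 μM compound for 30 min. Aliquots then went through 3 min of heating across 48°C-58°C, were pooled, and were extracted in PBS with 0.5% NP-40 at 4°C, and the supernatant after 21,000xg for 90 min was quantified by TMTpro 16plex LC-MS/MS with channel sums equalised. Thermal stability relative to control samples, from duplicates, is given as log2 fold change.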

[2] = biological target: YBX1 (UniProt P67809)
Outline: as §1

[3] = biological target: YES1 (UniProt P07947)
Outline: as §1

[4] = biological target: YIPF4 (UniProt Q9BSR8)
Outline: as §1

[5] = biological target: YIPF5 isoform 3 (UniProt Q969M3)
Outline: as §1

[6] = biological target: YIPF6 (UniProt Q96EC8)
Outline: as §1

[7] = biological target: YLPM1 (UniProt P49750)
Outline: as §1

[8] = biological target: YOD1 (UniProt Q5VVQ6)
Outline: as §1

[9] = biological target: YPEL5 (UniProt P62699)
Outline: as §1

[10] = biological target: YWHAB (UniProt P31946)
Outline: as §1

[11] = biological target: YWHAQ (UniProt P27348)
Outline: as §1

[12] = biological target: YWHAZ (UniProt E7ESK7)
Outline: as §1

[13] = biological target: YWHAZ (UniProt P63104)
Outline: as §1

[14] = biological target: YY1 (UniProt P25490)
Outline: as §1

[15] = biological target: ZADH2 (UniProt Q8N4Q0)
Outline: as §1

[16] = biological target: ZBTB21 (UniProt Q9ULJ3)
Outline: as §1

[17] = biological target: ZBTB43 (UniProt O43298)
Outline: as §1

[18] = biological target: ZC3H18 (UniProt Q86VM9)
Outline: as §1

[19] = biological target: ZBTB17 isoform 2 (UniProt Q13105)
Outline: as §1

Measured: log2 fold change

Chain of YY1 (P25490 whole entry, looked up): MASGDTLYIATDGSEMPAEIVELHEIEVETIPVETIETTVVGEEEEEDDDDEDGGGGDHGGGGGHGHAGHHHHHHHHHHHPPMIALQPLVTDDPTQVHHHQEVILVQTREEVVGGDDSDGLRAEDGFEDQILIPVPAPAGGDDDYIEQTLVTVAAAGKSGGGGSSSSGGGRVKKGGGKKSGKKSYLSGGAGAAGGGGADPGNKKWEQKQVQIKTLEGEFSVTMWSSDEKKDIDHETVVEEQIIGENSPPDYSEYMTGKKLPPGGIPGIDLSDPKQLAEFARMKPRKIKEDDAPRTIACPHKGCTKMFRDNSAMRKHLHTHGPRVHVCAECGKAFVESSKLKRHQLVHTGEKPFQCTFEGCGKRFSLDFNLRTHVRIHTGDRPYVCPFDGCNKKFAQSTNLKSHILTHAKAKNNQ
Chain of ZC3H18 (Q86VM9 whole entry, looked up): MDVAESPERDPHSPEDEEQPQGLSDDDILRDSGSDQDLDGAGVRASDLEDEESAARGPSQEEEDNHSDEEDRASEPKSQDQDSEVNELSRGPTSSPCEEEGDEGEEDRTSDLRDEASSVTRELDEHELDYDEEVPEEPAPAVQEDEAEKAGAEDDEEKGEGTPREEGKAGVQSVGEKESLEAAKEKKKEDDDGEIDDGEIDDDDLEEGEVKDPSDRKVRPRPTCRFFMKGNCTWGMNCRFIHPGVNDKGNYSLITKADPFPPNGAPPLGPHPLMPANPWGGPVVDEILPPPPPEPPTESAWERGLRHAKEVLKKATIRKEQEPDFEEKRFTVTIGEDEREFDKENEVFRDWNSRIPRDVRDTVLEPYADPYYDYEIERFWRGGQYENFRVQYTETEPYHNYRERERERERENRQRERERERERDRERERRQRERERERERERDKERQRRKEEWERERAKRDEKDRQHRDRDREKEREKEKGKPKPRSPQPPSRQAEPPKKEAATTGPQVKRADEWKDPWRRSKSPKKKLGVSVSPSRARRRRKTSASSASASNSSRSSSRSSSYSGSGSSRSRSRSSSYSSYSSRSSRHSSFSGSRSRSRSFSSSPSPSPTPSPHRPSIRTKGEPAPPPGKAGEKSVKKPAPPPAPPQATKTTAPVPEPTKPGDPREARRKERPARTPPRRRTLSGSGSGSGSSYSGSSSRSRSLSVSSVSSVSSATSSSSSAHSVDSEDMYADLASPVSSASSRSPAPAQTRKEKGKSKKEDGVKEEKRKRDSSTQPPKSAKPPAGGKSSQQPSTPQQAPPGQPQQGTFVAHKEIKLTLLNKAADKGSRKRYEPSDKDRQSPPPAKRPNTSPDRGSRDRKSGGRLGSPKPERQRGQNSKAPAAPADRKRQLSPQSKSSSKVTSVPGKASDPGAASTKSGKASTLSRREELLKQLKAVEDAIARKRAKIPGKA
Chain of ZBTB43 (O43298 whole entry, looked up): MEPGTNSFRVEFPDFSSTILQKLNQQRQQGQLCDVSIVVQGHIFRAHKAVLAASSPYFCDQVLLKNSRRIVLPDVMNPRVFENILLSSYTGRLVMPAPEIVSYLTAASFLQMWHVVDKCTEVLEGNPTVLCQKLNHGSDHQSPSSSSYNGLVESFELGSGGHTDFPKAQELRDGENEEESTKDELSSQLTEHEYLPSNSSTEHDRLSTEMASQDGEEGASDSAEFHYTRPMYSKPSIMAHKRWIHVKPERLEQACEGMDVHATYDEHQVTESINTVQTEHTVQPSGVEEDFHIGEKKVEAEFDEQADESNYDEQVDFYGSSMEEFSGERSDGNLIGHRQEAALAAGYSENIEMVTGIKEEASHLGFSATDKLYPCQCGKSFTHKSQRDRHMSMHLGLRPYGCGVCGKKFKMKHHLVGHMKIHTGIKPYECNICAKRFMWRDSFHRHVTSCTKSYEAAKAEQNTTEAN
Chain of YWHAB (P31946 whole entry, looked up): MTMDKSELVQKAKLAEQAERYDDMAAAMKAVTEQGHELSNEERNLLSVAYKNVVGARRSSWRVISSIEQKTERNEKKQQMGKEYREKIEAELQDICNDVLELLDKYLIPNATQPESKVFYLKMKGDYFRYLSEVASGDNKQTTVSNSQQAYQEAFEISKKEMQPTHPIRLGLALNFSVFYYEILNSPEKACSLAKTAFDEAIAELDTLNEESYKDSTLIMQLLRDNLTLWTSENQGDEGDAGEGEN
Chain of ZBTB21 (Q9ULJ3 whole entry, looked up): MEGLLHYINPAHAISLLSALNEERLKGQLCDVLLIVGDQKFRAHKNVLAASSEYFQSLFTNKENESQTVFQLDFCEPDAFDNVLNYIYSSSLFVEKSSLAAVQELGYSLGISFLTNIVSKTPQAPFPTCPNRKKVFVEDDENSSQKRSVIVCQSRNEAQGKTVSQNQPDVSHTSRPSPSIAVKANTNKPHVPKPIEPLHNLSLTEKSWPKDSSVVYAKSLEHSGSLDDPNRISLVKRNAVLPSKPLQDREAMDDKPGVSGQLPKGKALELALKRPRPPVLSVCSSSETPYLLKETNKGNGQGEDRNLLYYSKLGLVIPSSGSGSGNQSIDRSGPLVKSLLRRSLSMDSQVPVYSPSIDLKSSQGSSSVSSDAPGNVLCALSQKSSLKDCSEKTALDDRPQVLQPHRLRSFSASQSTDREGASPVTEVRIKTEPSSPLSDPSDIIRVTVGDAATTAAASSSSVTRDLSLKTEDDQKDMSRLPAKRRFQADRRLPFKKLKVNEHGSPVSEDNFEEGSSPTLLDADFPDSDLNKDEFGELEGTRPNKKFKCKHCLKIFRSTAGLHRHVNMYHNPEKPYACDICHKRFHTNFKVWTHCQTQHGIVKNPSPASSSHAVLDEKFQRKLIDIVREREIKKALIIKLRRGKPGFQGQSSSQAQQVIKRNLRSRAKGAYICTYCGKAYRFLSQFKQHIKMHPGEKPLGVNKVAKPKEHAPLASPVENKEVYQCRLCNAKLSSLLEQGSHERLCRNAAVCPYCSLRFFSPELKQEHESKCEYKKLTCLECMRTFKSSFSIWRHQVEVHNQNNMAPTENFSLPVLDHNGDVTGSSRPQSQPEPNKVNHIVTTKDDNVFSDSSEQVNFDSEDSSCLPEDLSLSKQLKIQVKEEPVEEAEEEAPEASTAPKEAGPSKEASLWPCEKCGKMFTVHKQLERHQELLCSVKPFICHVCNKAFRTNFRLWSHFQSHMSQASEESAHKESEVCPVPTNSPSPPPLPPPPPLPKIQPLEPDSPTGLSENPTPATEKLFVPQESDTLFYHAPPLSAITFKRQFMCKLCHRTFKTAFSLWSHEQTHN
Chain of YWHAQ (P27348 whole entry, looked up): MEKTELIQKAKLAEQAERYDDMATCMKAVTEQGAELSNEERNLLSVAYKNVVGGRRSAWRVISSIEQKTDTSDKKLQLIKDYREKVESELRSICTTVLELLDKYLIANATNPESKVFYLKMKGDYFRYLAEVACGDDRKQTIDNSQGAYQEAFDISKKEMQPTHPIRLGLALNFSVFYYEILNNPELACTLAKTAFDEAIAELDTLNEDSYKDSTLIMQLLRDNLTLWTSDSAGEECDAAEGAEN
Chain of ZADH2 (Q8N4Q0 whole entry, looked up): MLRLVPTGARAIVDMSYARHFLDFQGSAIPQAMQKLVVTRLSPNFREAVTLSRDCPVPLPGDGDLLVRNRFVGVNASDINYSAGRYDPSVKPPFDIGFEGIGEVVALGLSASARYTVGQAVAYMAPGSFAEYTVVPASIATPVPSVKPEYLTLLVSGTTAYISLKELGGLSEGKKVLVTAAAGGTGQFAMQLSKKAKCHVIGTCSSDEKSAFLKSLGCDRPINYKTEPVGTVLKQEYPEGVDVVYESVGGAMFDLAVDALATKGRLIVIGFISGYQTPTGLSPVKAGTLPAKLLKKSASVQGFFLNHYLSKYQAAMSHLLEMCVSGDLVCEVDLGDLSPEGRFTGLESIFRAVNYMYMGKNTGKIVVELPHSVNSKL
Chain of YWHAZ (UniProt P63104) (P63104 whole entry, looked up): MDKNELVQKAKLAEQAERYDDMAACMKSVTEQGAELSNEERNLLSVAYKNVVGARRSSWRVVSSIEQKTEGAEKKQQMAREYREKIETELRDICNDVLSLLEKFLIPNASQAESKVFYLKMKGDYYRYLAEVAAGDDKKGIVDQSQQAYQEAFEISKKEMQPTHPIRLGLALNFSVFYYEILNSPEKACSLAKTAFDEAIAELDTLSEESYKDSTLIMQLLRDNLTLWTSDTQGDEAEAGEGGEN
Chain of YBX1 (P67809 whole entry, looked up): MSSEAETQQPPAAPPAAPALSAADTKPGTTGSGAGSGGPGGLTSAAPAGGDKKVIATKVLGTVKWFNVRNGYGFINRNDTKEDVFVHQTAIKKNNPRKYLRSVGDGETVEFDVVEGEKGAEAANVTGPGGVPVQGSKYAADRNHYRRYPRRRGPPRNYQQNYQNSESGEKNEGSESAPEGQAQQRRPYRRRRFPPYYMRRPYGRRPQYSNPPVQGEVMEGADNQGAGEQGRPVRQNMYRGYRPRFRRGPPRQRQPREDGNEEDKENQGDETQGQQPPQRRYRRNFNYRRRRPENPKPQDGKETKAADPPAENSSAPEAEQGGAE
Chain of YOD1 (Q5VVQ6 whole entry, looked up): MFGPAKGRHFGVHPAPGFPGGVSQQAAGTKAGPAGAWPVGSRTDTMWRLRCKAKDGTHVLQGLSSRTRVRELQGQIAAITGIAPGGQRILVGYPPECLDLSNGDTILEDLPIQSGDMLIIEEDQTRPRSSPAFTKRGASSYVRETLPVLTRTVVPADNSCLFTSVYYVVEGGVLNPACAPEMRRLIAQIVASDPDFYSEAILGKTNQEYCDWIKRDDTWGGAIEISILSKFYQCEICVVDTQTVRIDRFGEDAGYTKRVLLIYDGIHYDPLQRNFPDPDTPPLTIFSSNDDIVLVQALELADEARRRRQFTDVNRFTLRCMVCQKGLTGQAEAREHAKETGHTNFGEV
Chain of YPEL5 (P62699 whole entry, looked up): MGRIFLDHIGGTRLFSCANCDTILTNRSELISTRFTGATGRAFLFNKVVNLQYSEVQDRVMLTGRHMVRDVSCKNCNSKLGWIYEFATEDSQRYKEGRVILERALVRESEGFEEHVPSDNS

C[C@H](Nc1ncnc2nc[nH]c12)c1cc2cccc(Cl)c2c(=O)n1-c1ccccc1 [duvelisib]
inactive: [1] -0.021 | [2] -0.208 | [3] 0.062 | [4] 0.163 | [5] -0.107 | [6] 0.259 | [7] 0.08 | [8] 0.033 | [9] -0.084 | [10] 0.056 | [11] -0.144 | [12] 0.171 | [13] -0.084 | [14] -0.007 | [15] 0.033 | [16] 0.081 | [17] 0.027 | [18] 0.019

CC(C)c1cnn2c(NCc3ccccc3)cc(NCCCCCCN)nc12
inactive: [1] 0.057 | [2] 0.038 | [3] 0 | [4] -0.032 | [5] 0.008 | [6] -0.044 | [7] -0.086 | [8] -0.153 | [9] -0.083 | [10] 0.014 | [11] -0.026 | [13] 0.052 | [15] -0.019 | [19] 0.054 | [16] -0.027 | [17] 0.138 | [18] -0.122
active: [14] -0.24

CCn1c(C(=O)N(C2CC2)C2CC2)cc2c3c(ncn3C)c(Nc3cc(C)n(C)n3)nc21
inactive: [1] -0.018 | [2] -0.016 | [3] -0.243 | [4] 0 | [5] -0.01 | [6] 0.022 | [7] -0.077 | [8] -0.014 | [9] 0.027 | [10] 0.027 | [11] 0.039 | [13] 0.017 | [14] 0.044 | [15] 0.154 | [19] 0.005 | [16] -0.038 | [17] -0.033 | [18] 0.018

CNc1nc(-c2ccc3c(N)n[nH]c3c2)cc(N2C[C@@H](C(=O)NC3CCCCC3)CC[C@H]2C)n1
inactive: [1] -0.092 | [2] 0.044 | [3] -0.037 | [4] -0.082 | [5] -0.115 | [6] -0.039 | [7] 0.006 | [8] 0.011 | [9] -0.06 | [10] -0.015 | [11] 0.179 | [12] -0.097 | [13] 0.031 | [14] -0.08 | [15] -0.011 | [16] -0.111 | [17] -0.014 | [18] -0.136

Cn1cc(-c2ccc3c(c2)CCN3C(=O)Cc2cccc(C(F)(F)F)c2)c2c(N)ncnc21
inactive: [1] -0.095 | [2] -0.199 | [3] -0.284 | [4] 0.03 | [5] -0.014 | [6] -0.035 | [7] 0.077 | [8] 0.023 | [9] -0.077 | [10] 0.005 | [11] 0.124 | [12] 0.102 | [13] 0.052 | [14] 0.004 | [15] 0.04 | [16] 0.122 | [17] 0.023 | [18] -0.03

CCCS(=O)(=O)Nc1ccc(F)c(C(=O)c2c[nH]c3ncc(Cl)cc23)c1F
active: [13] 0.228
inactive: [1] -0.037 | [2] -0.137 | [3] -0.217 | [4] -0.01 | [5] -0.096 | [6] 0.004 | [7] 0.047 | [8] 0.033 | [9] -0.127 | [10] 0.031 | [11] 0.233 | [12] -0.05 | [14] 0.037 | [15] -0.012 | [16] 0.091 | [18] -0.019

COc1cc2nc(-c3cc(F)ccc3O)nc(N[C@@H]3CNC[C@H]3C(C)(C)O)c2cc1OC
inactive: [1] 0.125 | [2] -0.054 | [3] -0.052 | [4] -0.094 | [5] 0.13 | [6] 0.043 | [7] 0.1 | [8] 0.018 | [9] 0.096 | [10] -0.062 | [11] -0.148 | [12] 0.028 | [13] -0.163 | [15] 0.045 | [16] 0.022 | [18] -0.066
active: [14] -0.268

c1cc(OCCN2CCCCC2)cc(-c2n[nH]c3ccc(-c4nnc[nH]4)cc23)c1
inactive: [1] -0.001 | [2] -0.156 | [3] -0.235 | [4] -0.051 | [5] -0.043 | [6] 0.036 | [7] 0 | [8] 0.043 | [9] 0.067 | [10] -0.019 | [11] 0.105 | [12] 0.095 | [13] 0.05 | [14] -0.052 | [15] -0.017 | [17] -0.026 | [18] -0.147

CC[C@H](C)[C@H](NC(=O)[C@H]([C@@H](C)CC)N(C)C(C)=O)C(=O)N[C@H](C(=O)N[C@@H](CC(C)C)C(=O)[C@@]1(C)CO1)[C@@H](C)O [epoxomicin]
inactive: [1] 0.118 | [2] -0.191 | [3] 0.009 | [4] -0.005 | [5] 0.023 | [6] 0.013 | [7] 0.059 | [8] 0.051 | [9] -0.052 | [10] 0.018 | [11] 0.111 | [12] -0.075 | [13] 0.041 | [14] -0.003 | [15] 0.077 | [16] -0.168 | [17] -0.054 | [18] -0.059

C[C@@H]1COCCN1c1cc(C2(S(C)(=O)=O)CC2)nc(-c2cccc3[nH]ccc23)n1
inactive: [1] -0.039 | [2] -0.368 | [3] -0.035 | [4] 0.095 | [5] 0.019 | [6] 0.076 | [7] 0.015 | [8] 0.055 | [9] -0.079 | [10] 0.025 | [11] 0.074 | [12] 0.165 | [13] 0.011 | [14] 0.02 | [15] 0.22 | [16] -0.101 | [17] -0.088 | [18] -0.008

c1cn2cc(-c3ccc4cn[nH]c4c3)nc(Nc3ccc(N4CCOCC4)cc3)c2n1 [entospletinib]
inactive: [1] -0.07 | [2] 0.162 | [3] -0.219 | [4] -0.015 | [5] -0.161 | [6] -0.046 | [7] -0.105 | [8] -0.013 | [9] 0.009 | [10] 0.009 | [11] -0.017 | [12] 0.161 | [13] 0.006 | [14] 0.022 | [15] 0.053 | [17] 0.137 | [18] 0.097

Cn1cc(-c2ccc3nnc(C(F)(F)c4ccc5ncccc5c4)n3n2)cn1
inactive: [1] 0.043 | [2] -0.136 | [3] 0.008 | [4] 0.108 | [5] 0.12 | [6] 0.032 | [7] 0.031 | [8] 0.057 | [9] -0.071 | [10] -0.037 | [11] -0.066 | [12] -0.007 | [13] -0.045 | [14] -0.056 | [15] 0.107 | [16] -0.009 | [17] -0.054 | [18] 0.008

Cc1ccc(Sc2cncc3sc(C(N)=O)cc23)cc1
inactive: [1] -0.012 | [2] -0.124 | [3] 0.03 | [4] -0.023 | [5] 0.071 | [6] -0.018 | [7] -0.008 | [8] 0.009 | [9] 0.01 | [10] -0.033 | [11] 0.079 | [12] -0.019 | [13] 0.123 | [14] 0.01 | [15] -0.015 | [16] 0.008 | [18] -0.064

CCCCN(Cc1ccc(C(=O)NO)cc1)C(=O)Nc1ccccc1 [Nexturastat A]
inactive: [1] 0.564 | [2] 0.231 | [3] 0.142 | [4] 0.021 | [5] 0.091 | [6] -0.011 | [7] 0.046 | [8] -0.011 | [9] -0.144 | [10] -0.048 | [11] -0.063 | [12] 0.34 | [13] -0.051 | [14] 0.069 | [15] 0.005 | [16] 0.106 | [17] -0.203 | [18] 0.11

O=C1NC(=O)C(c2cnc3ccccn23)=C1c1cn2c3c(cc(F)cc13)CN(C(=O)N1CCCCC1)CC2
inactive: [1] -0.02 | [2] 0.126 | [3] 0.011 | [4] -0.087 | [5] 0.032 | [6] 0.01 | [7] 0.026 | [8] -0.079 | [9] -0.064 | [10] -0.04 | [11] -0.095 | [12] -0.239 | [13] -0.025 | [14] -0.013 | [15] -0.043 | [16] -0.226 | [17] 0.196 | [18] 0.03
